# Test results: PubChem BioAssay (NCI)
# Compounds without any hit were thinned out: in the full panel of roughly 83,000, 20% have a hit.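 Treatment: one concentration, 48 hours, 96-well format. Scoring: percent growth, with anything below 10 considered active.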 Active and inactive are the calls of the source.
# Tested on: BT-549 breast
# Experiment: NCI-60 one-dose screen, 48 h (100 = growth as untreated, 0 = no growth, -100 = all killed)
# Conditions: 10 µM unless noted
row,SMILES,growth
1,CC(Br)C(O)c1cc2c(cc1Br)OCO2 (stereo not given),96.6% (inactive)
2,OC1CC2c3ccccc3C1c1ccccc12 (stereo not given),108% (inactive)
3,Cc1cc(C)c(S(=O)(=O)N2CCN(c3cc4c(cc3F)c(=O)c(C(=O)O)cn4C3CC3)CC2)c(C)c1,77.3% (inactive)
4,O=C(c1ccccc1)C(Cl)C(Cl)c1ccccc1 (stereo not given),96.5% (inactive)
5,Cc1cc(Cl)ccc1OC(C)C(=O)Nc1nnc(C2CC2)s1 (stereo not given),116% (inactive)
6,Cc1sc2nc(CSc3nnc(-c4ccco4)o3)[nH]c(=O)c2c1C,102% (inactive)
7,CCCCCCCCCCCCCCCCCCOc1cccc(CCOP(=O)(O)OCC[N+](C)(C)C)c1,92.5% (inactive)
8,C=CCOc1ccc(/C(O)=C2\C(=O)C(=O)N(c3nccs3)C2c2ccccc2F)cc1 (stereo not given),113% (inactive)
9,CC/C(=C(\c1ccc(O)cc1)c1ccc(OCCN(C)CCN(C)C(=O)CCC(=O)c2c(C)[nH]c(/C=C3\N=C(c4ccc[nH]4)C=C3OC)c2C)cc1)c1ccccc1,103% (inactive)
10,Cc1ccc(Oc2nc3ccccc3cc2-c2nnc(Cn3c(COc4ccccc4)nc4ccccc43)o2)cc1,14.7% (inactive)
11,CCOC(=O)c1cc(/C(=N\O)c2cc(OC)c(OC)c(OC)c2)n2cc(C)cc(C)c12,28.6% (inactive)
12,NC(=O)c1ccc2c(c1)OCO2,110% (inactive)
13,NC(=O)NNC(=O)c1ccccc1,107% (inactive)
14,O=c1c2cccc3c(Nc4ccc(F)cc4)ccc(c32)c2nc3ccccc3n12,87.5% (inactive)
15,C=C1C(=O)O[C@H]2[C@H]1CC/C(COC(=O)NCc1cc(OC)c(OC)c(OC)c1)=C\CC[C@@]1(C)O[C@@H]21,55.1% (inactive)
